Records with an inconclusive call do not appear. Activity calls are given as the source filed them. The call rests on the fitted dose curve; in most records, active means well fitted curve in the direction sought with a large enough effect; inconclusive means small, poorly fitted or top-dose-only effect, or another doubt; inactive means no such curve, though single readings can be large; an effect the other way counts as inactive or inconclusive.
Tests used:
[1] = qHTS of pediatric cancer cell lines to identify multiple opportunities for drug repurposing: Primary screen for SK-N-SH cells (AID 1347098); further: nearly all actives have a fitted effect of over 65% in size; further: potency means the concentration at half of the fitted maximal effect;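 on activity change, negative = cytotoxic: DMSO served as neutral control and bortezomib at 2.3 µM as positive control; on the % scale 0 is the no-effect control and ±100 the full control effect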
Procedure, shortened: (§1)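 Cells (500-1,000/well) rested 5 h, then received compounds for 48 h; metabolically active cells were measured by CellTiter-Glo luminescence. Final concentrations spanned up to 46 µM (MIPE, 11-point) or 0.59 nM-46 µM (NPC, 8-point) in primary screens, 11-point in follow-ups.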

[2] = qHTS of pediatric cancer cell lines to identify multiple opportunities for drug repurposing: Primary screen for NB1643 cells (AID 1347099);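 further: plate controls were DMSO neutral control for no effect and bortezomib positive control for full effect; nearly all actives have a fitted effect of over 50% in size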
Procedure, shortened: (§2)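 Primary screen of approved and investigational compounds on cells in growth media at 37 degrees C, 5% CO2. MIPE set at 11-point and NPC set at 8-point dilutions; viability scored by ATP-based luminescence at 48 hours.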

[3] = qHTS of pediatric cancer cell lines to identify multiple opportunities for drug repurposing: Primary screen for LAN-5 cells (AID 1347100);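 further: plate controls were DMSO neutral control for no effect and bortezomib positive control for full effect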
Procedure, shortened: as §1

[4] = qHTS of pediatric cancer cell lines to identify multiple opportunities for drug repurposing: Primary screen for BT-12 cells (AID 1347101); further: nearly all actives have a fitted effect of over 25% in size; further: potency means the concentration at half of the fitted maximal effect;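 on activity change, negative = cytotoxic: plate controls were DMSO for no effect and bortezomib positive control for full effect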
Procedure, shortened: as §1

[5] = qHTS of pediatric cancer cell lines to identify multiple opportunities for drug repurposing: Primary screen for MG 63 (6-TG R) cells (AID 1347105); further: nearly all actives have a fitted effect of over 50% in size; further: potency means the concentration at half of the fitted maximal effect; on activity change, negative = cytotoxic: on the % scale 0 is the no-effect control and ±100 the full control effect
Procedure, shortened: as §2

[6] = qHTS of pediatric cancer cell lines to identify multiple opportunities for drug repurposing: Primary screen for control Hh wild type fibroblast cells (AID 1347106);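 further: series mostly up to about 46 µM; on the % scale 0 is the no-effect control and ±100 the full control effect; a drop in luminescence marks cytotoxicity and a rise apparent proliferation; nearly all actives have a fitted effect of over 55% in size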
Procedure, shortened: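 Viability after 48 h compound treatment at 37C, 500-1,000 cells/well, read as ATP luminescence with CellTiter-Glo. Primary screens used 11-point (MIPE, 0.78 nM-46 µM) or 8-point (NPC, 0.59 nM-46 µM) final concentrations; follow-up screens used 11-point dilutions.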

[7] = qHTS of pediatric cancer cell lines to identify multiple opportunities for drug repurposing: Primary screen for Rh41 cells (AID 1347108);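 further: series mostly up to about 46 µM; luminescence drop marks cytotoxic hits; nearly all actives have a fitted effect of over 70% in size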
Procedure, shortened: as §2

[8] = qHTS of pediatric cancer cell lines to identify multiple opportunities for drug repurposing: Primary screen for RD cells (AID 1347104); further: nearly all actives have a fitted effect of over 55% in size; further: potency means the concentration at half of the fitted maximal effect;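 on activity change, negative = cytotoxic: plate controls were DMSO for no effect and bortezomib for full effect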
Procedure, shortened: as §2

[9] = qHTS of pediatric cancer cell lines to identify multiple opportunities for drug repurposing: Primary screen for Rh18 cells (AID 1347102); further: on the % scale 0 is the no-effect control and ±100 the full control effect; nearly all actives have a fitted effect of over 65% in size
Procedure, shortened: as §1

[10] = qHTS of pediatric cancer cell lines to identify multiple opportunities for drug repurposing: Primary screen for OHS-50 cells (AID 1347103); further: nearly all actives have a fitted effect of over 40% in size; further: potency means the concentration at half of the fitted maximal effect;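 on activity change, negative = cytotoxic: plate controls were DMSO neutral control for no effect and bortezomib positive control for full effect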
Procedure, shortened: as §1

[11] = qHTS of pediatric cancer cell lines to identify multiple opportunities for drug repurposing: Primary screen for Rh30 cells (AID 1347107); further: series mostly up to about 46 µM; on the % scale 0 is the no-effect control and ±100 the full control effect; nearly all actives have a fitted effect of over 75% in size
Procedure, shortened: as §1

[12] = qHTS of pediatric cancer cell lines to identify multiple opportunities for drug repurposing: Primary screen for Saos-2 cells (AID 1347097); further: nearly all actives have a fitted effect of over 40% in size; further: potency means the concentration at half of the fitted maximal effect; on activity change, negative = cytotoxic: on the % scale 0 is the no-effect control and ±100 the full control effect
Procedure, shortened: as §2

Nc1ccc(S(=O)(=O)Nc2ccccc2)cc1
inactive: Potency [1] | Potency [2] | Potency [3] | Potency [4] | Potency [5] | outcome [6] | Potency [7]

CCCCOc1cc(C(=O)OCCN(CC)CC)ccc1N
inactive: Potency [1] | Potency [2] | Potency [3] | Potency [4] | Potency [8] | Potency [5] | outcome [6] | Potency [7]

CC/C=C(\C(=O)N[C@@H]1C(=O)N2C(C(=O)OCOC(=O)C(C)(C)C)=C(COC(N)=O)CS[C@H]12)c1csc(N)n1
inactive: Potency [1] | Potency [2] | Potency [3] | Potency [4] | Potency [9] | Potency [10] | Potency [8] | Potency [5] | outcome [6] | outcome [11] | Potency [7]

Cc1c(O)cccc1C(=O)N[C@@H](CSc1ccccc1)[C@H](O)CN1C[C@H]2CCCC[C@H]2C[C@H]1C(=O)NC(C)(C)C
inactive: outcome [6] | outcome [11]
active: Potency [12] 26.6 µM | Potency [10] 24.6 µM | Potency [5] 26.6 µM

CC1(C)Oc2ccc(C#N)cc2[C@@H](N2CCCC2=O)[C@@H]1O
inactive: Potency [1] | Potency [2] | Potency [3] | Potency [4] | Potency [10] | Potency [8] | Potency [5] | outcome [6] | outcome [11] | Potency [7]

NC1[C@H]2CN(c3nc4c(cc3F)c(=O)c(C(=O)O)cn4-c3ccc(F)cc3F)C[C@@H]12 (some centres undefined)
inactive: Potency [12] | Potency [10] | Potency [5] | outcome [11]

CN(C)CCCN1c2ccccc2CCc2ccccc21
active: Potency [10] 27.6 µM
inactive: Potency [12] | Potency [2] | Potency [5] | outcome [6] | Potency [7]

O=c1[nH]cnc2c1ncn2[C@@H]1O[C@H](CO)[C@@H](O)[C@H]1O
inactive: Potency [1] | Potency [2] | Potency [3] | Potency [4] | Potency [10] | Potency [8] | Potency [5] | outcome [6] | outcome [11] | Potency [7]

CCCCOC(=O)c1ccc(O)cc1
inactive: Potency [1] | Potency [2] | Potency [3] | Potency [9] | Potency [8] | Potency [5] | outcome [6] | outcome [11] | Potency [7]

Cc1cc(C(C#N)c2ccc(Cl)cc2)c(Cl)cc1NC(=O)c1cc(I)cc(I)c1O (centres undefined)
active: Potency [12] 26.6 µM | Potency [10] 30.9 µM
inactive: Potency [9] | outcome [6] | Potency [7]

N[C@H](C(=O)O)c1ccc(O)cc1
inactive: Potency [1] | Potency [2] | Potency [3] | Potency [4] | Potency [10] | Potency [5] | outcome [6] | Potency [7]

O=C(O)Cc1sc(-c2ccccc2)nc1-c1ccc(Cl)cc1
inactive: Potency [1] | Potency [2] | Potency [3] | Potency [4] | Potency [9] | Potency [10] | Potency [8] | Potency [5] | outcome [6] | outcome [11] | Potency [7]

NS(=O)(=O)c1cc2c(cc1Cl)NC(CSCc1ccccc1)=NS2(=O)=O
inactive: Potency [1] | Potency [2] | Potency [3] | Potency [4] | Potency [8] | Potency [5] | outcome [6] | outcome [11] | Potency [7]

CCN(CC)C(=O)Nc1ccc(OCC(O)CNC(C)(C)C)c(C(C)=O)c1 (centres undefined)
inactive: Potency [1] | Potency [2] | Potency [3] | Potency [4] | Potency [9] | Potency [10] | Potency [5] | outcome [6] | outcome [11] | Potency [7]

Nc1nc2c(ncn2CCC(CO)CO)c(=O)[nH]1
inactive: Potency [1] | Potency [2] | Potency [3] | Potency [4] | Potency [9] | Potency [10] | Potency [8] | Potency [5] | outcome [6] | outcome [11] | Potency [7]

O=C(O)[C@@H]1CSCN1
inactive: Potency [1] | Potency [2] | Potency [4] | Potency [9] | Potency [10] | Potency [8] | Potency [5] | outcome [6] | outcome [11]

COc1ccc2cc1Oc1ccc(cc1)C[C@H]1c3c(cc4c(c3Oc3cc5c(cc3OC)CCN(C)[C@@H]5C2)OCO4)CCN1C
active: Potency [1] 12.2 µM | Potency [4] 24.6 µM | Potency [10] 15.5 µM | Potency [8] 23.7 µM
inactive: Potency [2]

O=C(O)COc1nn(Cc2ccccc2)c2ccccc12
inactive: Potency [1] | Potency [2] | Potency [4] | Potency [10] | Potency [8] | Potency [5] | outcome [6] | outcome [11] | Potency [7]

CCOC(=O)[C@H](CCc1ccccc1)N[C@@H](C)C(=O)N1C(=O)N(C)C[C@H]1C(=O)O
inactive: Potency [1] | Potency [2] | Potency [4] | Potency [9] | Potency [10] | Potency [8] | Potency [5] | outcome [6] | outcome [11] | Potency [7]

CN(N=O)C(=O)N[C@@H]1[C@@H](O)[C@H](O)[C@@H](CO)O[C@@H]1O
inactive: Potency [1] | Potency [2] | Potency [4] | Potency [9] | Potency [10] | Potency [8] | Potency [5] | outcome [6] | Potency [7]

NS(=O)(=O)c1cc2c(cc1C(F)(F)F)NC(Cc1ccccc1)NS2(=O)=O (centres undefined)
inactive: Potency [1] | Potency [2] | Potency [3] | Potency [4] | Potency [9] | Potency [10] | Potency [5] | outcome [6] | outcome [11] | Potency [7]

NC(N)=NCCC[C@H](N)C(=O)O
inactive: activity change, negative = cytotoxic [1] -0.158% [at 6 µM] | activity change, negative = cytotoxic [2] 7.96% [at 4.84 µM] | activity change, negative = cytotoxic [3] 8.53% [at 4.84 µM] | activity change, negative = cytotoxic [4] 1.23% [at 6.03 µM] | activity change, negative = cytotoxic [10] -1.99% [at 6.18 µM] | activity change, negative = cytotoxic [8] 2.4% [at 4.84 µM] | activity change, negative = cytotoxic [5] -20.2% [at 4.84 µM] | activity change, negative = cytotoxic [6] 15% [at 4.84 µM] | activity change, negative = cytotoxic [11] 18% [at 4.84 µM] | activity change, negative = cytotoxic [7] 10.4% [at 4.84 µM]

CCC(=O)c1ccc(O)cc1
inactive: Potency [1] | Potency [2] | Potency [3] | Potency [4] | Potency [9] | Potency [8] | Potency [5] | outcome [6] | outcome [11] | Potency [7]

C[C@@H]1CCN(C(=O)[C@H](CCCN=C(N)N)NS(=O)(=O)c2cccc3c2NC[C@H](C)C3)[C@@H](C(=O)O)C1
inactive: Potency [1] | Potency [2] | Potency [3] | Potency [4] | Potency [9] | Potency [8] | Potency [5] | outcome [6] | outcome [11] | Potency [7]

COc1ccccc1O
inactive: Potency [1] | Potency [2] | Potency [3] | Potency [4] | Potency [9] | Potency [10] | outcome [6] | outcome [11] | Potency [7]

Cn1c(=O)c2c(ncn2CC2OCCO2)n(C)c1=O
inactive: Potency [1] | Potency [2] | Potency [3] | Potency [4] | Potency [9] | Potency [10] | Potency [8] | Potency [5] | outcome [6] | Potency [7]

OCc1cc(C(O)CNCCCCCCOCCCCc2ccccc2)ccc1O (centres undefined)
active: Potency [10] 19.5 µM
inactive: Potency [12] | Potency [2] | Potency [5] | outcome [6] | outcome [11] | Potency [7]

CN(C)CC[C@@H](c1ccc(Cl)cc1)c1ccccn1
inactive: Potency [1] | Potency [2] | Potency [3] | Potency [4] | Potency [9] | Potency [5] | outcome [6] | outcome [11] | Potency [7]

CCCCCCCCCCCCOS(=O)(=O)O
inactive: Potency [1] | Potency [2] | Potency [3] | Potency [4] | Potency [9] | Potency [8] | Potency [5] | outcome [6] | outcome [11] | Potency [7]

NCCNCCNCCNCCN
inactive: activity change, negative = cytotoxic [1] -8.89% [at 11.4 µM] | activity change, negative = cytotoxic [2] 0.713% [at 9.22 µM] | activity change, negative = cytotoxic [3] -15.5% [at 9.22 µM] | activity change, negative = cytotoxic [4] 0.69% [at 11.5 µM] | activity change, negative = cytotoxic [9] -4.13% [at 9.22 µM] | activity change, negative = cytotoxic [10] -3.79% [at 11.5 µM] | activity change, negative = cytotoxic [8] -3.51% [at 9.22 µM] | activity change, negative = cytotoxic [6] -0.844% [at 9.22 µM] | activity change, negative = cytotoxic [11] 7.05% [at 9.22 µM] | activity change, negative = cytotoxic [7] 10.3% [at 9.22 µM]

CCOC(=O)c1ccc(O)cc1
inactive: Potency [1] | Potency [2] | Potency [4] | Potency [9] | Potency [8] | Potency [5] | outcome [6] | outcome [11] | Potency [7]

CSc1ccc2c(c1)N(CCC1CCCCN1C)c1ccccc1S2 (centres undefined)
active: Potency [12] 23.7 µM | Potency [4] 24.6 µM | Potency [10] 17.4 µM | Potency [8] 26.6 µM
inactive: outcome [6]

Nc1ccc(S(=O)(=O)Nc2ccc(Cl)nn2)cc1
inactive: Potency [1] | Potency [2] | Potency [3] | Potency [4] | Potency [9] | Potency [5] | outcome [6] | outcome [11] | Potency [7]

COc1ccc(S(=O)(=O)Nc2nnc(CC(C)C)s2)cc1
inactive: Potency [1] | Potency [2] | Potency [3] | Potency [4] | Potency [9] | Potency [10] | Potency [8] | Potency [5] | outcome [6] | outcome [11] | Potency [7]

O=c1[nH]c(=O)c2[nH]c(=O)[nH]c2[nH]1
inactive: activity change, negative = cytotoxic [1] 13.8% [at 11.4 µM] | activity change, negative = cytotoxic [2] -5.19% [at 9.22 µM] | activity change, negative = cytotoxic [4] 3.54% [at 11.5 µM] | activity change, negative = cytotoxic [9] 4.04% [at 9.22 µM] | activity change, negative = cytotoxic [10] -8.33% [at 11.5 µM] | activity change, negative = cytotoxic [8] 1.57% [at 9.22 µM] | activity change, negative = cytotoxic [5] -26.1% [at 9.22 µM] | activity change, negative = cytotoxic [6] 8.6% [at 9.22 µM] | activity change, negative = cytotoxic [7] -6.34% [at 9.22 µM]
